ATXN2 expr inh = ATXN2 expression inhibition | HEK-293 ATXN2-luciferase reporter, luminescence, 24 h | Potency, µM (top dose mostly 57 µM), for inactives: at the top dose activity change, negative = inhibition, most hits filed as inhibitors | actives 0.72% (n = 360,000) | AID 1745845; note: potency is the fitted concentration of half-maximal effect; % is set by controls: 0 for no effect and ±100 for the full control effect; nearly all actives have a fitted effect of over 55% in size
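ATXN2-luciferase reporter cells (luciferase flanked by upstream and downstream ATXN2 gene portions) were treated 24 h at 37 °C with compounds at up to 57 uM. SteadyGlo luminescence gave expression; GF-AFC fluorescence gave viability.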
D3 ag = agonists of human D3 dopamine receptor | max activation, % | actives 0.58% (n = 410,000) | P35462 | D3R DiscoveRx beta-arrestin cells, luminescence, 90 min | AID 652048; in the data active = max activation above about 30%; note: 0% is about no effect
Target sequence (P35462 whole entry, looked up): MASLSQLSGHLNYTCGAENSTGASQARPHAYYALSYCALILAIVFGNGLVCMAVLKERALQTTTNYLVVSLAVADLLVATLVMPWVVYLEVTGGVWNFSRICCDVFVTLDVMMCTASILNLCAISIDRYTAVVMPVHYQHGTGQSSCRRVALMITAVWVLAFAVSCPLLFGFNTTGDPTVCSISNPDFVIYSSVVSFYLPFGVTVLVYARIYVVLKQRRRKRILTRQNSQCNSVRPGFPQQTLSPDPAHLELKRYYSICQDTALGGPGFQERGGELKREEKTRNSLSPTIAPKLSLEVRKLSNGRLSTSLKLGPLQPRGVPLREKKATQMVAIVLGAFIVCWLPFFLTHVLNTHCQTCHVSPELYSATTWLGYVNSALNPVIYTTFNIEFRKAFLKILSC
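Agonist-mode cell screen: cells plated at 1500/well and incubated overnight at 37 °C, then exposed to library compounds for 90 min at 37 °C. Detection reagent was added for 30–60 min at room temperature, and luminescence was read.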
TGFb SMAD3 inh = TGF-b pathway inhibition | HepG2 CAGA-GFP TGF-b/SMAD3 reporter, GFP fluorescence, 18 h; TGF-beta stimulated, 500 pg/mL final | Potency, µM (doses to about 46.1 µM), for the others: top-dose activity, negative = inhibition, actives largely listed as inhibitors | actives 1.2% (n = 410,000); note: potency is the fitted concentration of half-maximal effect; % is set by controls: 0 for no effect and ±100 for the full control effect; nearly all actives have a fitted effect of over 65% in size
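Cell-based qHTS in HEPG2 carrying a CAGA-GFP Smad reporter; compounds added before 500 pg/mL final TGF-beta, 18 h incubation at 37 degrees C, GFP fluorescence quantified per cell by imaging cytometry.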
S2 tox = viability counter-screen for ATXN expression inhibitors; AID 651635; actives 0.49% (n = 400,000); S2 cells (HEK-293 line with an ATXN2-luciferase reporter) viability, CellTiter-Fluor protease fluorescence, 24 h; Potency, µM (titrated, usually from 56.7 µM), usual class: cytotoxic; note: potency is the fitted concentration of half-maximal effect; nearly all actives have a fitted effect of over 40% in size
D3 antag = antagonists of human D3 dopamine receptor | P35462 | D3R cells, DiscoveRx beta-arrestin luminescence, antagonist mode; stronger effect = lower value | max response, negative = inhibition, % | actives 2.5% (n = 360,000); in the data active = max response below about -50%; inconclusive = no clear call, values can overlap the other calls; note: % is set by controls: 0 for no effect and ±100 for the full control effect
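Cells expressing the human receptor were seeded at 1500 cells/well, incubated overnight at 37 degrees C in 5% CO2, then exposed to library compounds with dopamine controls for 90 minutes at 37 degrees C before luminescent detection.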
HepG2 viability = counter-screen for TGF-b inhibitors: cytotoxicity in HepG2 cells. HepG2 CAGA-GFP viability, ATP luminescence, 18 h. Potency, µM (top dose mostly 46.1 µM), inactives show at the top dose activity change, negative = cytotoxicity, actives largely listed as cytotoxic. actives 0.76% (n = 410,000). AID 588856; note: potency is the fitted concentration of half-maximal effect
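CellTiter-Glo luminescence gave cytotoxicity after 18 hours at 37 degrees C. The cells were HepG2 CAGA-GFP in 1% FBS DMEM, stimulated with 500 pg/mL TGF-beta after compound addition. %Activity was normalised to no-cell wells (complete cell-killing) and DMSO (no toxicity), and curves were fitted and classified.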
Active calls of the source: *; i = inactive; ? = inconclusive; nt = not tested or not shown; ! = not confirmed by another sample. In the library only some 4.8% were active in any assay of this set; here they are far more common. Unless noted, calls come from the whole dose curve; as a rule, active = well fitted curve in the direction sought with a large enough effect; inconclusive = small, poorly fitted or top-dose-only effect, or another doubt; inactive = no such curve, though single readings can be large; an effect the other way counts as inactive or inconclusive.

SMILES	ATXN2 expr inh	D3 ag	TGFb SMAD3 inh	S2 tox	D3 antag	HepG2 viability
O=S(=O)(Nc1nc2ccccc2nc1Cl)c1ccc(Br)cc1	nt	1	13µM*	i	17	-46%
COc1ccccc1Cn1c(C)c(C(=O)NCc2ccc(C#N)cc2)sc1=O	-21%	-6	-1%	i	-4	-3%
O=c1c2oc3ccccc3c2n(Cc2ccccc2Cl)c(=O)n1Cc1ccco1	-2%	-9	-44%	i	nt	-2%
COC(=O)C1=C(Cn2cnc3ccccc32)NC(=O)NC1c1cc(C)ccc1C (configuration not stated)	-7%	40*	10%	i	59	-15%
Cc1ccccc1-c1nc(CN2CCC(C(=O)NCc3ccc(F)cc3)CC2)c(C)o1	-28%	-6	-27%	?	nt	-32%
COCC(=O)N1CCCC(C)(C(=O)Nc2cccc(Oc3ccccc3)c2)C1 (configuration not stated)	9%	49*	-2%	i	-20	10%
CCOc1ccc(Nc2cc(C)nc3nncn23)cc1	nt	2	-28%	nt	nt	-16%
CC1CCN(CCCCOc2ccc([N+](=O)[O-])cc2)CC1	-20%	-36	-1%	i	-29	0%
CC1=NN(c2nc(C)cc(C)n2)C(=O)C1CCC(C)C (configuration not stated)	0%	-3	-21%	i	-60*	-4%
COc1ccc(NC2=Nc3ccccc3N[C@@]23C[C@H]2CCCC(=O)N4CC[C@@H](C3)[C@@H]24)cc1	7%	-41	-15%	i	-68*	-19%
CSc1ccc(CCNC(=O)c2ccc(-n3c(C)cc4c3CCCC4)cc2)cc1	nt	-7	?	nt	nt	-44%
O=C(CCS(=O)(=O)c1nc(-c2ccc3c(c2)OCO3)cc(C(F)(F)F)n1)Nc1ccc(F)c(Cl)c1	nt	-24	20µM*	nt	nt	13µM*
Nc1cccc(Nc2nc(OC(C(F)(F)F)C(F)(F)F)nc(OC(C(F)(F)F)C(F)(F)F)n2)c1	-25%	7	?	i	-23	11µM*
CCOC(=O)c1ccc(NC(=O)Nc2c[nH]c(=O)[nH]c2=O)cc1	4%	4	12%	i	nt	3.2µM*
COc1ccc(C(=O)Nc2cccc(C(=O)N/N=C/c3ccc(OC)cc3OC)c2)cc1	11µM*	4	-5%	i	20	9%
COc1ccc(OC)c(/C=C/c2cc3ccccc3c[n+]2C)c1	nt	nt	-5%	nt	nt	-70%
CC(C)NS(=O)(=O)c1cc(C(F)(F)F)ccc1/C=C/C(=O)O	nt	nt	-15%	nt	nt	3%
O=C1OCCN1C(=O)[C@H]1[C@H](c2ccc(F)cc2)C(c2ccc(F)cc2)=NN1c1ccc(Br)cc1	-25%	-16	11µM*	i	-21	-48%
COc1ccccc1NC(=O)CN1CCN(CC(=O)Nc2ccc(F)c(F)c2)CC1	6%	-15	6.3µM*	i	nt	-54%
CC1CCN(S(=O)(=O)c2ccc3c(c2)oc(=O)n3CC(=O)O)CC1	nt	-3	-3%	nt	nt	12%
Cc1c(NC(=O)CN2CCN(c3ccccc3)CC2)c(=O)n(-c2ccccc2)n1C	4%	0	4%	i	20	-2%
Cc1cccc(OCc2nc3ccccc3n2C)c1	nt	0	-3%	?	0	-4%
CCc1nn(C(CC)C(=O)NCCCc2ccccc2)c(=O)c2cc3occc3n12 (configuration not stated)	2%	-1	-6%	i	-8	0%
CCOc1ccc(C(=O)Nc2cc(C)ccn2)cc1	?	4	-19%	i	0	14µM*
CCC(=O)Nc1cccc(-c2ccc(N3CCC(C)CC3)nn2)c1	nt	0	-3%	i	-21	-32%
SMILES	ATXN2 expr inh	D3 ag	TGFb SMAD3 inh	S2 tox	D3 antag	HepG2 viability
S=C1NCCc2ccc(Cl)cc2C1c1ccccc1Cl (configuration not stated)	-21%	-2	-9%	i	-71*	5%
CC1=C(CC(=O)c2ccccc2)C(=O)c2ccccc2C1=O	6%	-6	6.3µM*	i	-24	6.3µM*
N#Cc1ccccc1CN1C(=O)c2ccccc2Sc2ccc(C(=O)OCc3ccco3)cc21	-13%	-8	-8%	i	nt	-9%
CCOC(=O)c1ccc(NC(=O)c2nc(SC(C)C)ncc2Cl)cc1	-24%	-4	-19%	i	nt	-24%
CCC/C=C/c1ccc(CN2C(C(C)C)C(=O)N(Cc3cn(Cc4ccco4)nn3)CCS2(=O)=O)cc1 (configuration not stated)	?	0	11µM*	?	2	-109%
COc1ccccc1/C=C/C(=O)Oc1cccc2cccnc12	nt	0	7.9µM*	?	-17	10µM*
CC(C)(C)OC(=O)CNC(=O)c1[nH]cnc1C(=O)NCC(=O)OCc1ccccc1	-5%	71*	3%	i	67	-2%
C=CCNCCCCOc1ccc(Br)cc1C	-12%	-17	47%	i	?	8%
Cc1oc(-c2ccc(Cl)cc2)nc1CS(=O)CC(=O)NCCN1CCCCCC1 (configuration not stated)	nt	-12	?	i	?	-51%
COc1ccc(NC(=O)CCc2c(C)nn(-c3ccc(N4CCCCC4)nn3)c2C)cc1Cl	nt	5	?	nt	nt	-32%
CNc1cccc(-c2cccc(O)c2)n1	24%	-15	19%	i	-53*	-7%
CC(=O)N1c2ccc(S(=O)(=O)NCc3ccc(Cl)cc3)cc2CC1C (configuration not stated)	nt	-13	?	nt	nt	-11%
Cc1ccc(S(=O)(=O)N2CCOCC2)cc1NC(=O)CNCc1ccccc1Cl	0%	35*	1%	i	-15	2%
COc1cccc(-c2sc3ccccc3c2-c2ccc(OCCN(C)C)cc2)c1	22µM*	-32	?	nt	-10	11µM*
CCOC(=O)CN1C(=O)C(C)(C)Oc2ccc(C(=O)Nc3ccccc3OC)cc21	-5%	3	-24%	i	-95*	1%
Cc1ccc(OCCn2c(CCNC(=O)C3CCCCC3)nc3ccccc32)cc1	nt	nt	5%	nt	nt	0%
COc1cc(/C=N/NC(=O)c2nc(-c3ccccc3)n(-c3ccccc3)n2)ccc1O	4%	-5	?	i	6	-13%
Cc1ccc(CN2C3CCCC2CC(NC(=O)c2ccc(F)cc2)C3)cc1 (configuration not stated)	-24%	-13	-12%	i	-88*	-21%
CCc1ccc(NC(=O)NCC2CCN(Cc3cccc(Cl)c3)CC2)cc1	nt	-4	-1%	?	-52*	-26%
COc1ccc(/C=C/C(=O)NC(=S)NNC(=O)c2cccs2)cc1OC	-16%	5	28%	i	1	20%

Source: PubChem BioAssay
